{"source": "PubChem BioAssay (NCATS)", "note": "Results filed as inconclusive are left out. The source made the active and inactive calls. The call rests on the fitted dose curve.", "data": [{"molecular_target": "Vitamin D3 receptor (Homo sapiens) (UniProt P11473)", "sequence (P11473 whole entry, looked up)": "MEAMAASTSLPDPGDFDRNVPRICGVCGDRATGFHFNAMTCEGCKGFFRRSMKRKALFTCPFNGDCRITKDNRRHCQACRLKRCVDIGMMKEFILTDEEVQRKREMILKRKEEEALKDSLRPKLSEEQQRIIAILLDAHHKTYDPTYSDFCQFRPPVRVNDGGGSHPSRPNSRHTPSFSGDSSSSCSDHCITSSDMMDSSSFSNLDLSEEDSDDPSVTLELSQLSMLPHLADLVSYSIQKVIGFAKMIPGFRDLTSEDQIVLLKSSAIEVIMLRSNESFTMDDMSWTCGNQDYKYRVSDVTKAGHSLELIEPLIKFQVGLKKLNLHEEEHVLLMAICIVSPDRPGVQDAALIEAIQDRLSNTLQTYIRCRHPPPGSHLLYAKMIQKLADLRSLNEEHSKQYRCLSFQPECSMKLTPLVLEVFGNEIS", "assay": "qHTS assay for small molecule agonists of vitamin D receptor signaling (AID 588543)", "details": "HEK293T VDR-UAS-bla, beta-lactamase ratio, 16 h; series mostly up to 76.8 µM", "from_the_text": "NIH Chemical Genomics Center [NCGC]\nU.S. Environmental Protection Agency [EPA]\nNational Institutes of Environmental Health Sciences [NIEHS]\nNational Toxicology Program [NTP]\nThe Vitamin D receptor (VDR) is a member of nuclear hormone receptor superfamily and it plays a critical role in calcium homeostasis and bone metabolism. It plays a role in inducing cell differentiation, inhibiting cell growth and in thrombogenicity. So, VDR that mediates these effects represents a pharmacological target in prevention and treatment of hyperproliferative malignancies, such as cancer and psoriasis, cardiovascular, immunological, inflammatory and renal diseases etc.\nNCGC Assay Protocol Summary\nUsing a beta-lactamase reporter-gene under control of Vitamin D receptor (VDR) response element, a cell-based assay [GeneBLAzer (VDR -UAS-bla assay developed by Invitrogen] was used to measure VDR ligands signaling. GeneBLAzer VDR -UAS-bla HEK293T cells were used with assay medium containing 2% charcoal-stripped FBS. The assay was performed in clear bottom black Greiner 1536-well plates. 1-alpha,25-Dihydroxy vitaminD3 was used as a positive control in the screen. Library compounds were measured for their ability to stimulate the reporter gene activity. Compounds were screened in a titration series in 1536-well format. The fluorescence intensity (405 nm excitation, 460/530 nm emission) was measured using an EnVision plate reader. Data was normalized relative to 1-alpha,25-Dihydroxy vitaminD3 control (50 nM, 100%) and DMSO only wells (basal, 0%). Concentration-response titration points for each compound were fitted to the Hill equation yielding concentrations of half-maximal stimulation (EC50) and maximal response (efficacy) values.\nqHTS protocol for VDR beta-lactamase assay in agonist mode\n[Step] [Parameter] [Value] [Description]\n1. Reagent; 6 uL; 2000 cells/well\n2. Incubation; 37 C for 5 hrs\n4. Controls (1-alpha,25-Dihydroxy vitaminD3); 23 nL,\n- Final concentrations of 50 nM and 15 nM in two columns\n5. Incubation; 37 C for 16 hrs\n6. Detection reagent; 1 uL of CCF4-dye\n7. Incubation; RT for 2 hrs\n8. Detection; Fluorescence; Envision plate reader", "values": [{"smiles": "CCCCCCCC[Si](Cl)(Cl)Cl", "outcome": "inactive"}, {"smiles": "C=C(C)C(=O)OCCCCCCCCCCCCCCCC", "outcome": "inactive"}, {"smiles": "Brc1ccc(Br)c(Br)c1", "outcome": "inactive"}, {"smiles": "S=C([S-])NCCNC(=S)[S-].S=C([S-])NCCNC(=S)[S-].[Mn+2].[Zn+2]", "outcome": "inactive"}, {"smiles": "CC(=O)/C=C/C1C(C)=CCCC1(C)C", "note": "(stereo not given)", "outcome": "inactive"}, {"smiles": "Nc1ccc(N)c2c1C(=O)c1c(N)ccc(N)c1C2=O", "outcome": "inactive"}, {"smiles": "CCOC(=O)C(C)Oc1ccc(Oc2cnc3cc(Cl)ccc3n2)cc1", "note": "(stereo not given)", "outcome": "inactive"}, {"smiles": "OCCOCCOCCOCCOCCO", "outcome": "inactive"}, {"smiles": "O=C(O)CN(CCO)CCN(CC(=O)O)CC(=O)O", "outcome": "inactive"}, {"smiles": "CCCCCCCCCCCC[N+](C)(C)C", "outcome": "inactive"}, {"smiles": "CC(C)C(=O)OC(=O)C(C)C", "outcome": "inactive"}, {"smiles": "CC(C)Nc1nc(N)nc(Cl)n1", "outcome": "inactive"}, {"smiles": "CCCCOCCOCCO", "outcome": "inactive"}, {"smiles": "O=S(c1ccc(Cl)cc1)c1cc(Cl)c(Cl)cc1Cl", "note": "(stereo not given)", "outcome": "inactive"}, {"smiles": "CC1=CC(=O)CC(C)(C)C1", "outcome": "inactive"}, {"smiles": "CN(C)c1ccc(C(c2ccccc2)c2ccc(N(C)C)cc2)cc1", "outcome": "inactive"}, {"smiles": "COC(=O)c1ccc(C(=O)OC)cc1", "outcome": "inactive"}, {"smiles": "COc1ccc(OC)c(OC)c1", "outcome": "inactive"}, {"smiles": "O=C(O)C(Oc1ccc(Cl)cc1)Oc1ccc(Cl)cc1", "outcome": "inactive"}, {"smiles": "BrC1CCC(Br)C(Br)CCC(Br)C(Br)CCC1Br", "note": "(stereo not given)", "outcome": "inactive"}, {"smiles": "O=C(O)CCCCCCCCCCC(=O)O", "outcome": "inactive"}, {"smiles": "CC1(C)C(=O)N(Br)C(=O)N1Cl", "outcome": "inactive"}, {"smiles": "CC(=O)OC(C)(C)C1CC=C(C)CC1", "note": "(stereo not given)", "outcome": "inactive"}, {"smiles": "CC/C=C/CCCCCCCCCCOC(C)=O", "outcome": "inactive"}, {"smiles": "CCCCC(CC)COC(=O)/C=C\\C(=O)OCC(CC)CCCC", "note": "(stereo not given)", "outcome": "inactive"}, {"smiles": "CCCCC(CC)CN1C(=O)C2C3C=CC(C3)C2C1=O", "note": "(stereo not given)", "outcome": "inactive"}, {"smiles": "CCOC(=O)C1=NN(c2ccc(Cl)cc2Cl)C(C)(C(=O)OCC)C1", "note": "(stereo not given)", "outcome": "inactive"}, {"smiles": "COC(=O)c1c(Cl)nn(C)c1S(=O)(=O)NC(=O)Nc1nc(OC)cc(OC)n1", "outcome": "inactive"}, {"smiles": "CCCCCCC(C)OC(=O)COc1nc(F)c(Cl)c(N)c1Cl", "note": "(stereo not given)", "outcome": "inactive"}, {"smiles": "CCCCCCCC/C=C\\CCCCCCCCO", "outcome": "inactive"}, {"smiles": "CCCC[O][Al]([O]CCCC)[O]CCCC", "outcome": "inactive"}, {"smiles": "C=C[Si](C)(C)O[Si](C)(C)C=C", "outcome": "inactive"}, {"smiles": "NN(c1ccccc1)c1ccccc1", "outcome": "inactive"}, {"smiles": "O=[N+]([O-])C(CO)(CO)CO", "outcome": "inactive"}, {"smiles": "CCC/C(=N\\OCC)C1=C(O)CC(O)(CC(C)S(=O)(=O)CC)CC1=O", "note": "(stereo not given)", "outcome": "inactive"}, {"smiles": "N#CSCSc1nc2ccccc2s1", "outcome": "inactive"}, {"smiles": "Fc1ccc(Br)cc1", "outcome": "inactive"}, {"smiles": "C=Cc1ccc(P(c2ccccc2)c2ccccc2)cc1", "outcome": "inactive"}, {"smiles": "CCCCCCCCCCCCCCCCCCN", "outcome": "inactive"}, {"smiles": "Cc1cc(C)c(N)c(Cl)c1", "outcome": "inactive"}]}]}
